Test [1] in a line: ATG_GLI_CIS: Attagene CIS-FACTORIAL HepG2 Assay for human Zinc Finger Protein GLI1 (AID 2282945). As to conditions: HepG2, Attagene cis-factorial reporter mRNA, GLI element; actives raise or lower the signal. The procedure, abridged: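 Bidirectional curve fits relative to DMSO, using reporter mRNA levels from RT-PCR plus capillary electrophoresis. Cells were HepG2 transiently carrying cis-regulated reporter constructs, harvested 24 h after dosing.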

Test [2] has as its target Bile acid receptor (Homo sapiens) (UniProt Q96RI1). The experiment in a line: ATG_IR1_CIS: Attagene CIS-FACTORIAL HepG2 Assay for human Nuclear Receptor Subfamily 1 Group H Member 4 (NR1H4), IR1 submotif (AID 2282946). The note with it: IR1 reporter transcription, actives raise or lower the signal. The procedure, abridged:
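HepG2 cells transiently transfected with multiplexed cis-element reporter units read endogenous transcription factor activity. After 24 h compound exposure, reporter mRNA was quantified by RT-PCR, fluorescent labelling, HpaI digestion and capillary electrophoresis; bidirectional fitting versus DMSO baseline.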

Test [3] in a line: ATG_GRE_CIS: Attagene CIS-FACTORIAL HepG2 Assay for human Glucocorticoid Response Elements (GRE) (AID 2282947). The note with it: HepG2 GRE cis-reporter, Attagene multiplex mRNA; actives raise or lower the signal. The method, boiled down:
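Multiplexed cis-reporter mRNA induction, HepG2, 24 h post-dose. RT-PCR, FAM-labelled, HpaI-digested amplicons by CE. Bidirectional fit vs DMSO.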

Test [4] is described as follows: ATG_ISRE_CIS: Attagene CIS-FACTORIAL HepG2 Assay for human Interferon Regulatory Factor 1 (IRF1) binding to an Interferon-Stimulated Response Element (ISRE) (AID 2282948). As to conditions: HepG2 ISRE cis-reporter (Attagene), mRNA transcription readout; actives raise or lower the signal. The procedure, abridged:
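Endogenous transcription factor activity read as reporter transcript abundance via RT-PCR and capillary electrophoresis. HepG2 cells transiently transfected, 24 h chemical exposure. Gain or loss fitted against DMSO baseline.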

Test [5] in a line: ATG_M_32_CIS: Attagene CIS-FACTORIAL HepG2 Assay for M32 Transcription Factor (Internal Marker) (AID 2282949).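 Also: background control marker of the multiplexed CIS panel rather than a real target.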 The note with it: HepG2 Attagene cis-factorial M32 reporter, mRNA; actives raise or lower the signal. The method, boiled down:
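Using DMSO as baseline, bidirectional curve fits were applied to reporter mRNA signals. These came from transiently transfected HepG2 cells exposed for 24 h, with RNA analysed by RT-PCR, FAM primer extension, HpaI digestion and CE.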

Test [6] concerns the target Hypoxia-inducible factor 1-alpha (Homo sapiens) (UniProt Q16665). In words: ATG_HIF1a_CIS: Attagene CIS-FACTORIAL HepG2 Assay for human Hypoxia Inducible Factor 1 (HIF1A) (AID 2282951). As to conditions: HepG2 Attagene cis-factorial HIF1a reporter transcription; actives raise or lower the signal. The procedure, abridged: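 Endogenous-TF cis reporter readout, human HepG2 cells, 24 h incubation; mRNA detected via RT-PCR and capillary electrophoresis fluorescence; DMSO-normalised bidirectional fitting.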

In test [7] the target is Hepatocyte nuclear factor 6 (Homo sapiens) (UniProt Q9UBC0). In words: ATG_HNF6_CIS: Attagene CIS-FACTORIAL HepG2 Assay for human Hepatocyte Nuclear Factor 6 (HNF6) (AID 2282952). As to conditions: HepG2 Attagene cis-factorial HNF6 reporter transcription; actives raise or lower the signal. The procedure, abridged:
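Using cis-element reporters in HepG2 liver cells, the assay tracks endogenous factor-driven transcription 24 h post-dosing. Signal comes from 6-FAM-labelled, HpaI-digested RT-PCR fragments, with gain or loss scored against DMSO.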

The target of test [8] is Heat shock factor protein 1 (Homo sapiens) (UniProt Q00613). In words: ATG_HSE_CIS: Attagene CIS-FACTORIAL HepG2 Assay for human Heat Shock Transcription Factor 1 (HSE) (AID 2282953). The note with it: HepG2 HSE cis-reporter, Attagene RNA transcription; actives raise or lower the signal. The procedure, abridged:
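After a 24 h incubation with test chemical, transfected HepG2 cells were harvested for RNA; reporter transcripts were measured by RT-PCR and capillary electrophoresis. Values reflect gain or loss of signal relative to DMSO.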

Test [9] in a line: ATG_MRE_CIS: Attagene CIS-FACTORIAL HepG2 Assay for human Metal Responsive Element (MRE) (AID 2282954). As to conditions: HepG2 MRE cis-reporter transcription, Attagene multiplex; actives raise or lower the signal. The procedure, abridged: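 Multiplexed cis-reporter assay in human HepG2 liver cells, 24 h incubation with test chemical. Reporter transcripts measured by RT-PCR and capillary electrophoresis; values from bidirectional curve fitting versus DMSO.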

Test [10] is described as follows: ATG_PBREM_CIS: Attagene CIS-FACTORIAL HepG2 Assay for human Phenobarbital-responsive Enhancer Module (PBREM) (AID 2282955). The note with it: HepG2 PBREM cis-reporter, Attagene multiplexed transcription; actives raise or lower the signal. The method, boiled down:
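Readout: reporter mRNA, fluorescent RT-PCR fragments separated by capillary electrophoresis. System: HepG2 transiently transfected with cis-regulated reporter units. Exposure: 24 h. Analysis: bidirectional, DMSO baseline.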

The target in test [11] is Paired box protein Pax-6 (Homo sapiens) (UniProt P26367). In words: ATG_Pax6_CIS: Attagene CIS-FACTORIAL HepG2 Assay for human Paired Box 6 (PAX6) (AID 2282956). As to conditions: HepG2 CIS-FACTORIAL PAX6 reporter transcription, RNA readout; actives raise or lower the signal. The method, boiled down:
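Read-out is reporter transcript level, measured by RT-PCR with fluorescent primer extension and capillary electrophoresis after 24 h dosing of transfected HepG2 cells. Activity in either direction fitted relative to DMSO control.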

The nature of test [12]: ATG_PXRE_CIS: Attagene CIS-FACTORIAL HepG2 Assay for human Pregnane X Receptor Element (PXRE) (AID 2282957). The note with it: HepG2 Attagene CIS-FACTORIAL PXRE reporter, mRNA; actives raise or lower the signal. The procedure, abridged: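 Using HepG2 transfected with multiple reporter transcription units, endogenous factor-driven transcription was scored as reporter mRNA after 24 h exposure.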

Test [13] can be described thus: ATG_PPRE_CIS: Attagene CIS-FACTORIAL HepG2 Assay for human Peroxisome Proliferator-activated Response Element (PPRE) (AID 2282958). The note with it: HepG2 PPRE cis-element reporter, Attagene transcription factor profiling; actives raise or lower the signal. The procedure, abridged: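 After human HepG2 hepatoma cells were transiently transfected with cis-promoter reporter constructs, they were exposed to test chemicals for 24 hours. Reporter RNA was then reverse-transcribed, PCR-amplified, FAM-labeled, HpaI-digested and quantified by capillary electrophoresis.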

A short description of test [14]: ATG_RORE_CIS: Attagene CIS-FACTORIAL HepG2 Assay for human RAR-related Orphan Receptor Element (RORE) (AID 2282959). As to conditions: HepG2 Attagene cis-factorial RORE reporter, mRNA; actives raise or lower the signal. The method, boiled down: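 Measured here: transcript induction of a cis-regulated reporter in HepG2 cells transiently transfected via FuGene 6. After 24 h, RNA was processed by RT-PCR and fluorescent capillary electrophoresis; DMSO defined baseline activity.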

The nature of test [15]: ATG_Sox_CIS: Attagene CIS-FACTORIAL HepG2 Assay for human SRY-box transcription factor (SOX) (AID 2282960). The note with it: HepG2 Attagene cis-factorial SOX reporter, mRNA; actives raise or lower the signal. The method, boiled down:
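Using transiently transfected HepG2 cells, reporter transcription driven by cis elements was assessed 24 h after dosing. Signal was fluorescence of capillary-separated RT-PCR products, with DMSO defining baseline activity.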

The target of test [16] is Transcription factor Sp1 (Homo sapiens) (UniProt P08047). In words: ATG_Sp1_CIS: Attagene CIS-FACTORIAL HepG2 Assay for human Specificity Protein 1 (Sp1) (AID 2282961). As to conditions: HepG2 Sp1 cis-reporter transcription, actives raise or lower the signal. The method, boiled down: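 After transient transfection of HepG2 cells with cis-promoter reporter units and 24 h chemical treatment, reporter transcripts were quantified by RT-PCR and capillary electrophoresis fluorescence. Gain- and loss-of-signal fitted against DMSO.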

Test [17] is described as follows: ATG_SREBP_CIS: Attagene CIS-FACTORIAL HepG2 Assay for human Sterol Regulatory Element Binding (SREBP) (AID 2282962). The note with it: HepG2 Attagene cis-factorial SREBP reporter, mRNA; actives raise or lower the signal. The procedure, abridged:
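Endogenous SREBP activity read as cis-element-driven reporter transcript in transiently transfected HepG2, 24 h post-dosing; quantified via RT-PCR plus capillary electrophoresis of fluorescent fragments. Gain or loss of signal fitted relative to DMSO baseline.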

Test [18] in a line: ATG_TA_CIS: Attagene CIS-FACTORIAL HepG2 Assay for human TA Basal Promoter (AID 2282964). As to conditions: HepG2 Attagene CIS-factorial TA basal promoter reporter; actives raise or lower the signal. The procedure, abridged:
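Multiplexed mRNA reporter assay, HepG2, 24 h. Reporter cDNA amplified, 6-FAM primer-extended, HpaI-cut, CE-sized; DMSO = negative control and baseline.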

The target of test [19] is Signal transducer and activator of transcription 3 (Homo sapiens) (UniProt P40763). The experiment in a line: ATG_STAT3_CIS: Attagene CIS-FACTORIAL HepG2 Assay for human Signal Transducer and Activator of Transcription 3 (STAT3) (AID 2282963). The note with it: HepG2, Attagene cis-factorial STAT3 reporter transcription; actives raise or lower the signal. The procedure, abridged: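 Cis-factorial format: endogenous transcription factors in HepG2 drive transfected reporter units. After 24 h treatment, reporter RNA was reverse-transcribed, amplified, FAM-labelled and HpaI-digested before CE analysis; activity scored in both directions against DMSO.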

Consider seven compounds from PubChem BioAssay (EPA / NIEHS).

The source made the active and inactive calls. The calls were made as follows: active = hit-call score of the fitted dose curve at least 0.9, where 1 is the maximum; inactive = score below 0.9.

Chain of Transcription factor Sp1 (Homo sapiens) (P08047 whole entry, looked up): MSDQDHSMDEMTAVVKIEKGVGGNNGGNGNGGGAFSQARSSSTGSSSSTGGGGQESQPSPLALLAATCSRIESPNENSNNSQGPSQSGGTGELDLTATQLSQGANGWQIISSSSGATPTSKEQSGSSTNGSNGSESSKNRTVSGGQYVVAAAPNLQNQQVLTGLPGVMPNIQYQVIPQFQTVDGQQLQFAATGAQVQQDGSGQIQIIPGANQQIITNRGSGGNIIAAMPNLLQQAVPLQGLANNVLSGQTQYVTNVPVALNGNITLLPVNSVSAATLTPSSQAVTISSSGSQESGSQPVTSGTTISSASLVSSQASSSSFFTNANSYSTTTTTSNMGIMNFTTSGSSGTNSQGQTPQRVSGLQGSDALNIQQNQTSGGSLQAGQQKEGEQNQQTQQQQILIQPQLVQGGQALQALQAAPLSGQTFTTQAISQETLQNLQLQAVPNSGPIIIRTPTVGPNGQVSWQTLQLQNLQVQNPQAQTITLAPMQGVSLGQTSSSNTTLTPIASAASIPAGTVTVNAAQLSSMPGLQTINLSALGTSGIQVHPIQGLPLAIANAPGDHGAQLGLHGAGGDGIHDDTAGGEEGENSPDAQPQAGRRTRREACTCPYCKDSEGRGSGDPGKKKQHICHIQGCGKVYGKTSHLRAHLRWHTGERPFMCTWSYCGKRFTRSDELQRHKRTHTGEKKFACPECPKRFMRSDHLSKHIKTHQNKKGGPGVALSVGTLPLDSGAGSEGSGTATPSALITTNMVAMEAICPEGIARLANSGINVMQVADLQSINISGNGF
Chain of Hepatocyte nuclear factor 6 (Homo sapiens) (Q9UBC0 whole entry, looked up, the tested form may be a part): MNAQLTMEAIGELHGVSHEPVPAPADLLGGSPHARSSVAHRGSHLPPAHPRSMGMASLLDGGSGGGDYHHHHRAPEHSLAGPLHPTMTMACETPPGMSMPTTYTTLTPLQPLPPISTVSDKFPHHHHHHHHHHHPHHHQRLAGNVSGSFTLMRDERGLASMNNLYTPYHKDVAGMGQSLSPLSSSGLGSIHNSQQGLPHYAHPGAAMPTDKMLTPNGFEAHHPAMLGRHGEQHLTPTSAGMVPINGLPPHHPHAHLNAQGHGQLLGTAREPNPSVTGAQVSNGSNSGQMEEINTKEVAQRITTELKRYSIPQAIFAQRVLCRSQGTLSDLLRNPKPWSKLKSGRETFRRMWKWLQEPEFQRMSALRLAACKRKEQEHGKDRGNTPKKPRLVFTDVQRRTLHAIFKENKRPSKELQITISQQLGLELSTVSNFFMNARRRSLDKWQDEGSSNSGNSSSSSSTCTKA
Chain of Hypoxia-inducible factor 1-alpha (Homo sapiens) (Q16665 whole entry, looked up): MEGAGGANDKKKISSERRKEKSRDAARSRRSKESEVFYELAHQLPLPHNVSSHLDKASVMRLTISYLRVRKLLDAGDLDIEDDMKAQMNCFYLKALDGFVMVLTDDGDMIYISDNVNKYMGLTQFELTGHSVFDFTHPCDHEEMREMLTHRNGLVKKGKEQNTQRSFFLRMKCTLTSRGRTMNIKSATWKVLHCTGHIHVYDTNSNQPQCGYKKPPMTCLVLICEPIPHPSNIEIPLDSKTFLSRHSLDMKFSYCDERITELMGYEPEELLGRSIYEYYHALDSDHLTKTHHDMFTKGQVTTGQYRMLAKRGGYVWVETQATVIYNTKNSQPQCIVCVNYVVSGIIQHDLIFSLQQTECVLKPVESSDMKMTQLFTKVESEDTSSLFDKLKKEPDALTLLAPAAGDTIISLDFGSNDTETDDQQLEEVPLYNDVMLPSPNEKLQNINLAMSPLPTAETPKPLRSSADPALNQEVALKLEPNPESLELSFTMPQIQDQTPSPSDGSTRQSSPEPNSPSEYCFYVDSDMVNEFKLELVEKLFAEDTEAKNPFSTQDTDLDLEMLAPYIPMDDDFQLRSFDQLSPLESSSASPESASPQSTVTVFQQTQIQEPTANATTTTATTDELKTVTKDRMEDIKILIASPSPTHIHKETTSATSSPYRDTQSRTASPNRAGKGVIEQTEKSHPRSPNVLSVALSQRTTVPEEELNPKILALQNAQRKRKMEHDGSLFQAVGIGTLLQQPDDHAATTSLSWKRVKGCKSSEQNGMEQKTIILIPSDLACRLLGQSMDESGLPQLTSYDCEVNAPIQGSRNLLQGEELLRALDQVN
Chain of Signal transducer and activator of transcription 3 (Homo sapiens) (P40763 whole entry, looked up): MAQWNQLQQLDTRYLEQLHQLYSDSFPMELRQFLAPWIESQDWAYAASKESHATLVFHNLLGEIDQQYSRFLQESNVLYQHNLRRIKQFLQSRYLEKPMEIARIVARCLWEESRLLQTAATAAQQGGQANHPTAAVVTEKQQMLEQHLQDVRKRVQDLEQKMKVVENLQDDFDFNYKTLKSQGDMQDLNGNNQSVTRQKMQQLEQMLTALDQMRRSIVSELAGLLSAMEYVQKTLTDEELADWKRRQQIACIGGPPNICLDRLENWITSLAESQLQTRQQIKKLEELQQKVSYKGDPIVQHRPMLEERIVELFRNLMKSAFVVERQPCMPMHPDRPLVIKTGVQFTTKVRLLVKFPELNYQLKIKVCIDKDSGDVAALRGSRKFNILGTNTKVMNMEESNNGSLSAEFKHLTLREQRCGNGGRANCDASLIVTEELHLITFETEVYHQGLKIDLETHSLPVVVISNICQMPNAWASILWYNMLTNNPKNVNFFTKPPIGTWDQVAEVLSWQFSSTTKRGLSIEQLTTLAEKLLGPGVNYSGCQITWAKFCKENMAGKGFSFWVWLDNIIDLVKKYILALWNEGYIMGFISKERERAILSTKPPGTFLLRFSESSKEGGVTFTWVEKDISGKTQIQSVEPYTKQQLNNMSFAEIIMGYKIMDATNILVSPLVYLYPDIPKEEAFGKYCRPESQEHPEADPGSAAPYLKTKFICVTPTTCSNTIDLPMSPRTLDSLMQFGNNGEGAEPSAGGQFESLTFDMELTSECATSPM
Chain of Bile acid receptor (Homo sapiens) (Q96RI1 whole entry, looked up): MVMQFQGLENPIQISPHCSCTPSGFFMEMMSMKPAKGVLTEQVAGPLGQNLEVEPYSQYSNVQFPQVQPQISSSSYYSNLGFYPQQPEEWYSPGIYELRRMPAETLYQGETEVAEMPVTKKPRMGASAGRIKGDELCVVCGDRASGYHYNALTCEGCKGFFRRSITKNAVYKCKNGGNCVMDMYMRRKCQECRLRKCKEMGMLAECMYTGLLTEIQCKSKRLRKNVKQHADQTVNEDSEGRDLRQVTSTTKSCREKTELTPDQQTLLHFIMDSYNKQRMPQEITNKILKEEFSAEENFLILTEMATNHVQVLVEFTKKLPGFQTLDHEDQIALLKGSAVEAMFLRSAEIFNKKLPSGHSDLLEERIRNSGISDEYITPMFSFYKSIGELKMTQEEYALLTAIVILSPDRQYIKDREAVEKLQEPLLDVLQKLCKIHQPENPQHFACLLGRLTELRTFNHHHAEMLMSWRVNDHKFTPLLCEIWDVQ
Chain of Heat shock factor protein 1 (Homo sapiens) (Q00613 whole entry, looked up): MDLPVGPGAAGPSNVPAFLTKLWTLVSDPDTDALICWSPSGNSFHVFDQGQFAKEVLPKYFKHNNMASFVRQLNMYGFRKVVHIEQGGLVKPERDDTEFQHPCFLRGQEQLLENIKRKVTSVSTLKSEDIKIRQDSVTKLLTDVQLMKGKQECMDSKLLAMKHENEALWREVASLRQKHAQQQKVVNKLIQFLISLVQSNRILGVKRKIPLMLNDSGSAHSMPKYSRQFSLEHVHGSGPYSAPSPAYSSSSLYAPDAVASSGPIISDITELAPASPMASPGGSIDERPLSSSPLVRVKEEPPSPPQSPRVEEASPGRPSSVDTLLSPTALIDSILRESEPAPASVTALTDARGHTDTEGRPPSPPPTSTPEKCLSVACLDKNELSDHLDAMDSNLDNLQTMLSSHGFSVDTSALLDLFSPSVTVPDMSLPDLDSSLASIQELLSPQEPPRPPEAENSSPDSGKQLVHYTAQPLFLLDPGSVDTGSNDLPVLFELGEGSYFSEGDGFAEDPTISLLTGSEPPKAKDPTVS
Chain of Paired box protein Pax-6 (Homo sapiens) (P26367 whole entry, looked up): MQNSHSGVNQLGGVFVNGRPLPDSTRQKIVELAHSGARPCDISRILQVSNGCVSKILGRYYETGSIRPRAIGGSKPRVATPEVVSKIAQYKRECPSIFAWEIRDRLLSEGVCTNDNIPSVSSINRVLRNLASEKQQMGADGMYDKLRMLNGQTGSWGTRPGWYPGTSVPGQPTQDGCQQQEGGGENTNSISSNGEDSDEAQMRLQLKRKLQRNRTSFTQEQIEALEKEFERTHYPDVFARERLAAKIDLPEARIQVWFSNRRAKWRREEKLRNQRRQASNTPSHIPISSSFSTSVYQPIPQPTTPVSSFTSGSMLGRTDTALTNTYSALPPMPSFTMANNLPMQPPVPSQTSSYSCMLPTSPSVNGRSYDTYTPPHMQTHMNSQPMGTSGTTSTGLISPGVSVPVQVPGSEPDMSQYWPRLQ

As a reminder, the AC50 is the concentration giving half of the maximal activity seen. Take `COc1cc(OC)nc(NC(=O)NS(=O)(=O)c2cc(NC=O)ccc2C(=O)N(C)C)n1`: the outcome in test [1], in [2], in [3], in test [4], in test [5] and in test [6] was inactive. The call in test [7], in test [8], in [9], in [10], in [11] and in test [13] was inactive. Further, the result in test [14], in test [15], in test [16] and in test [17] was inactive. The AC50 in test [12] was 17.1 µM (active).

`Clc1ccccc1-c1nnc(-c2ccccc2Cl)nn1`: the call in test [1], in test [4], in test [5], in [6], in test [7] and in test [8] was inactive. The outcome in test [9], in test [10], in test [11], in test [12], in test [14] and in [15] was inactive. In addition, the compound was called inactive in test [16], in test [17] and in test [18]. The AC50 in test [13] was 8.03 µM (active).

With `O=C(NC(=O)c1c(F)cccc1F)Nc1ccc(OC(F)(F)C(F)OC(F)(F)F)c(Cl)c1` (stereo not drawn), the compound was classed as inactive in test [1], in test [3], in test [4], in test [5], in test [6] and in [7]. Further, the outcome in test [8], in [9], in [11], in test [12], in test [14] and in test [15] was inactive. Also, the compound was classed as inactive in test [16], in test [17], in [19] and in [18]. For the same compound, in test [13], the AC50 was 20.9 µM (active).

For the compound `C[C@H]1[C@H](c2ccc(Cl)cc2)SC(=O)N1C(=O)NC1CCCCC1`, the compound was classed as inactive in [1], in test [3], in [4], in test [5], in test [6] and in [7]. Moreover, the call in test [8], in [11], in [15], in [16], in [17] and in test [19] was inactive. Besides, the AC50 is 38.3 µM (active) in test [9], 27.2 µM (active) in test [10], 1.93 µM (active) in [12] and 17.5 µM (active) in test [14].

Take `O=C1c2ccccc2C(=O)N1SC(Cl)(Cl)Cl`: the call in test [1], in test [2], in test [4], in test [5], in test [6] and in test [7] was inactive. Moreover, the compound was called inactive in test [8], in test [9], in test [10], in test [11], in [13] and in test [14]. The outcome in test [15], in test [16], in test [17] and in test [19] was inactive. In test [12], the AC50 was 15.8 µM (active).

Consider `CNC(=O)CSP(=S)(OC)OC`, for which the call in test [1], in test [4], in test [5], in [6], in test [7] and in test [8] was inactive. Also, the compound was called inactive in test [9], in test [10], in test [11], in test [12], in [13] and in test [14]. For the same compound, the result in test [15], in test [16] and in [17] was inactive.

For the compound `CC(C)OC(=O)Nc1cccc(Cl)c1`, the result in [1], in test [2], in [4], in test [5], in test [6] and in test [7] was inactive. Also, the compound was called inactive in [8], in test [11], in [14], in [15], in test [16] and in test [17]. For the same compound, the values for the AC50 in test [9], in test [12] and in test [13] were 50 µM (active), 15.5 µM (active) and 47.1 µM (active), respectively.
